Bioassay records from PubChem BioAssay.
Abeta yeast res – compounds reversing amyloid beta toxicity in yeast; AID 1347071; yeast expressing A-beta42, growth rescue, OD600, 48 h; response scale: 0% DMSO, 100% iron-clioquinol control; Potency, µM (top dose mostly 46.1 µM), actives largely listed as activators; 410,000 tested, 0.063% active; further: nearly all actives have a fitted effect of over 55% in size
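Growth rescue measured by 600 nm absorbance after 48 h yeast culture at 30 C with compound. Values normalized between DMSO and an equimolar ferric chloride plus clioquinol control.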
Mito fusion yeast – inhibitors of mitochondrial division or activators of mitochondrial fusion; S. cerevisiae fusion-defective mutant growth rescue, CellTiterGlo 48 h; AID 485298; 320,000 tested, 0.23% active; Potency, µM (titrated, usually from 46.1 µM), for the others: top-dose growth rescue (activation), most hits filed as activators; further: % of control where 0% means no effect; nearly all actives have a fitted effect of over 45% in size
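Read-out: ATP-based luminescence (CellTiterGlo, 10 min ambient) reporting growth of fusion-defective ts yeast after 48 hours at 37C on glycerol/ethanol YPEG medium in the presence of compound.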
aSyn yeast inh – rescues yeast growth from alpha-synuclein toxicity. Yeast expressing alpha-synuclein, growth rescue, BacTiter-Glo, 24 h. Potency, µM (series often up to 46.1 µM), inactives show at the top dose growth rescue (activation), most hits filed as activators. 370,000 tested, 0.14% active. AID 652106; further: % of control where 0% means no effect; nearly all actives have a fitted effect of over 65% in size
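Screening used galactose-induced yeast with toxic alpha-synuclein levels, exposed to compound for 24 hr at 30 deg C. Cell growth, read with BacTiter-Glo luminescence, gave the measured signal.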
TDP43 rescue – rescues yeast growth from TDP-43 toxicity; TDP-43 expressing yeast growth rescue, BacTiter-Glo, 24 h; Potency, µM (top dose mostly 46.1 µM), without a hit: at the highest dose growth rescue (activation), actives largely listed as activators; 410,000 tested, 1.8% active; AID 652104; further: % of control where 0% means no effect; nearly all actives have a fitted effect of over 50% in size
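Readout is BacTiter-Glo luminescence of cell growth, so inhibitors register as activators. TDP-43-expressing yeast at OD600=0.02 in galactose medium, after raffinose pregrowth to mid-log, were incubated with compound for 24 hr at 30 deg C.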
FUS suppressor – suppressors of FUS proteinopathy in yeast. S. cerevisiae FUS-expressing, growth rescue, OD600, 24 h. 390,000 tested, 0.24% active. AID 1347120. Potency, µM (titrated, usually from 76.6 µM), usual class: activators;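 further: plate controls were DMSO vehicle for no effect and reference control for full effect; nearly all actives have a fitted effect of over 55% in size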
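Absorbance at 600 nm, taken 24hr after compound addition, measured rescue of FUS-yeast growth at 30C. Induction used 2% galactose with seeding at OD 0.005. Controls: CP55940 from 92uM final, DMSO only.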
* = called active by the depositor; i = inactive; u = inconclusive; x = no result given. An excerpt weighted towards active compounds, which were near 2.2% of everything screened. The call rests on the fitted dose curve; in most records, active means well fitted curve in the direction sought with a large enough effect; inconclusive means small, poorly fitted or top-dose-only effect, or another doubt; inactive means no such curve, though single readings can be large; an effect the other way counts as inactive or inconclusive. Potency means the concentration at half of the fitted maximal effect.

SMILES	Abeta yeast res	Mito fusion yeast	aSyn yeast inh	TDP43 rescue	FUS suppressor
O=C(c1ccc2c(c1)OCO2)N1CCCC1	i	-1%	1%	-29%	10µM*
O=[N+]([O-])c1nn(-c2ccc3c(c2)OCCO3)n(O)c1=NC1CCCCCC1	i	u	3%	16µM*	i
CN(C)c1ccc(CC2CCc3ccccc32)cc1 (stereo not given)	x	x	1%	x	x
Cc1cc(C)cc(-c2c(C(=O)c3ccc(Br)cc3)[nH]c(N)c2C(=O)NCc2ccc(Cl)cc2)c1	x	x	x	x	i
COc1ccc(C2CC(c3ccc(Br)cc3)=NN2C(=O)c2cccnc2)cc1 (stereo not given)	i	18µM*	u	u	i
CSc1nc(N2CCN(c3ccccc3Cl)CC2)c2ccccc2n1	i	11%	-9%	13µM*	i
O=C(N/N=C/C(Br)=C/c1ccccc1)c1ccccc1F	i	-8%	-16%	14µM*	i
O=C1C=C(c2ccc(F)nc2)C[C@@H](c2ccc3c(c2)OCO3)C1	i	13%	8%	13µM*	i
COc1ccc(NC(=O)CN(C)C(=O)c2cccc(S(=O)(=O)N3CCN(c4ccc(F)cc4)CC3)c2)cc1	i	x	-2%	1%	22µM*
O=C1c2ccccc2C(=O)N1c1nc(-c2ccc(F)cc2)cs1	x	x	0%	x	x
COc1cc2c(NC3CCN(C)CC3)nc(N3CCCN(C)CC3)nc2cc1OCc1ccccc1	x	x	-11%	x	x
CCOC(=O)[C@@H](CCc1ccccc1)N[C@@H](C)C(=O)N1CCC[C@H]1C(=O)O	x	x	x	x	i
O=C(/C=C/Nc1ccccc1)c1ccccc1	i	7%	-10%	20%	i
COc1ccc(CC(=O)N2CCN(c3ccccc3F)CC2)cc1OC	i	0%	15%	x	i
CCOc1ccc(N2CC(C(=O)N3CCCc4ccccc43)CC2=O)cc1 (stereo not given)	i	u	2%	u	i
C=C1C(=O)[C@]23C[C@H]1CC[C@H]2[C@]1(C)[C@@H](OC(C)=O)CC[C@@](C)(C(=O)O)[C@H]1C[C@@H]3O	i	x	u	11µM*	i
Cc1ccc(NC(=O)COc2ccc(Cl)cc2Cl)cc1S(=O)(=O)N1CCOCC1	i	26%	8%	14µM*	i
CCOC(=O)[C@]12CCCC=C1N(CCC1=CCCCC1)C(=O)[C@H](CC(=O)N1CCC(c3ccccc3)CC1)C2	i	x	8%	11%	i
C[C@H](CO)N1C[C@H](C)[C@@H](CN(C)S(=O)(=O)c2cccs2)Oc2ccc(NC(=O)Nc3ccc(C(F)(F)F)cc3)cc2C1=O	i	x	1%	4%	i
CCN(CC)c1cc(C)c2cc(NC(=O)/C=C/c3cc(OC)c(OC)c(OC)c3)ccc2n1	i	x	x	20%	i
CN(C(=O)[C@@H](C1CC1)[C@@H](O)c1ccc2ccccc2c1)c1ccccc1	x	x	x	x	i
Cc1ccc(NC(=O)c2cncc(Br)c2)nc1	i	0%	-2%	2%	i
Cc1cccc(NC(=O)/C(=C\c2ccco2)NC(=O)c2cccs2)c1	i	-3%	1%	13%	i
CCc1nn2c(-c3ccccc3OC)ccnc2c1-c1ccc(F)cc1	i	x	x	9%	i
Cc1nc(NCCc2ccccc2)c2oc3ccccc3c2n1	i	8%	-16%	11µM*	i
SMILES	Abeta yeast res	Mito fusion yeast	aSyn yeast inh	TDP43 rescue	FUS suppressor
O=C(CSc1nnc(NC(=O)C2CCC2)s1)Nc1ccccc1F	i	-3%	-1%	9%	i
CCn1c(COc2ccccc2)nnc1SCC(=O)Nc1ccc(Oc2ccccc2)cc1	x	x	x	x	i
CC(=O)N(C(C)=O)N1C(=O)C2C3c4ccccc4C(c4ccccc43)C2C1=O (stereo not given)	i	1%	-21%	22µM*	i
O=C1/C(=C/c2ccccc2Cl)SC(=S)N1CCCC(=O)N(CCO)c1ccccc1	i	-16%	18µM*	27%	i
Cc1cccc(-c2nc(CSCC(=O)NCCc3ccc(Cl)cc3)c(C)o2)c1	i	x	x	25µM*	u
COc1ccc(Cc2c(-c3ccccc3)nc3c4ccccc4ccn23)c(C)c1	i	x	17%	11µM*	i
